Many of the other results were omitted from the sample, so hits are more common in it than they were.
TbPYK inhibitor = T. brucei pyruvate kinase inhibition; TbPYK enzyme, Kinase-Glo Plus ATP luminescence, 45 min; Potency, µM (series often up to 76.8 µM), without a hit: at the top dose activity, negative = inhibition, actives largely listed as inhibitors; 410,000 compounds, 0.12% hits; further: potency means the concentration at half of the fitted maximal effect; on the % scale 0 is the no-effect control and ±100 the full control effect; nearly all actives have a fitted effect of over 50% in size
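ADP (130 uM final) triggers the TbPYK reaction after compound addition; incubation is 45 min at room temperature. Kinase-Glo Plus is then added and luminescence imaged. Normalized data are fitted to concentration-effect curves.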
CHX counter = counter-screen hit for Shiga toxin inhibitors, cycloheximide; 300,000 compounds, 12% hits; cell reporter, cycloheximide protein synthesis inhibition counterscreen; AID 2314; max response, %; in the data active means max response mostly above about 13%, no sharp cut-off; inactive means mostly below about 14%; further: read at 38.3 µM for the half of the compounds with a filed dose; 0% is about no effect
Shiga toxin inh = inhibitors of Shiga toxin in Vero cells; AID 2315; Vero cells, Shiga toxin protein synthesis inhibition reporter; 290,000 compounds, 9.2% hits; inhibition, % at 38.7 µM; in the data active means inhibition mostly above about 28%, no sharp cut-off; inactive means mostly below about 43%; further: 0% is about no effect
LmPK inh = LmPK (Leishmania mexicana) enzyme inhibition | purified LmPK, Kinase-Glo ATP luminescence, 1 h | 290,000 compounds, 0.37% hits | Potency, µM (doses to about 57.5 µM), for the others: at the highest dose activity change, negative = inhibition, usual class: inhibitors; further: potency means the concentration at half of the fitted maximal effect; on the % scale 0 is the no-effect control and ±100 the full control effect
Target sequence (Q27686 whole entry, looked up): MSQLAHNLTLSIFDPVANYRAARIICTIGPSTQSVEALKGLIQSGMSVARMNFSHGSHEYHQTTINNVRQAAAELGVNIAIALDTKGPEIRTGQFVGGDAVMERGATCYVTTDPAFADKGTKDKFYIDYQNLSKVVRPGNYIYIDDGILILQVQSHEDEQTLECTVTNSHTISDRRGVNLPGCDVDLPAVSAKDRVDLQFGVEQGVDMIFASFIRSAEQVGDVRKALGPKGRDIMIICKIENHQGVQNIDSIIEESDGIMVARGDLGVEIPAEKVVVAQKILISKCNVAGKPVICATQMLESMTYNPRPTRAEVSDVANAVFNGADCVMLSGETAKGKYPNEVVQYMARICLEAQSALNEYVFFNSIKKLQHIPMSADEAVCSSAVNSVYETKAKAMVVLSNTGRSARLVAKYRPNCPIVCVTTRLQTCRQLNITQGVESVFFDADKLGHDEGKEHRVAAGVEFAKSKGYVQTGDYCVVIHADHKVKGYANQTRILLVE
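Purified LmPK (0.1 nM) with 0.5 mM PEP and 0.1 mM ADP in imidazole buffer pH 7.2 with MgCl2/KCl, 1 h at room temperature. ATP formed was read by luciferase luminescence and normalized to no-enzyme and uninhibited controls.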
Giardia FBPA inh-1 = Giardia lamblia aldolase inhibition. A8B2U2. purified Giardia FBPA. Potency, µM (doses to about 59.6 µM), inactives show at the top dose activity, negative = inhibition, most hits filed as inhibitors. 290,000 compounds, 0.71% hits. AID 2451; further: potency means the concentration at half of the fitted maximal effect; on the % scale 0 is the no-effect control and ±100 the full control effect; nearly all actives have a fitted effect of over 55% in size
Target sequence (A8B2U2 whole entry, looked up): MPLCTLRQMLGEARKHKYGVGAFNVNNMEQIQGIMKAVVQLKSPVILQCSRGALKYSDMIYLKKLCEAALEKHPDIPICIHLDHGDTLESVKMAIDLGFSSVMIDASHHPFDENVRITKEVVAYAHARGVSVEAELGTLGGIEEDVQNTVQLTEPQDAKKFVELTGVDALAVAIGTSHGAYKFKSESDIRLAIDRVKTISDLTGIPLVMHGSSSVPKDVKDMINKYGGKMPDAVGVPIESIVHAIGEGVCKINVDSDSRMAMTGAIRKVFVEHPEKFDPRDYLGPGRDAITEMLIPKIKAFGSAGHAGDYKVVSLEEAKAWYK
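Giardia FBPA (40 nM reagent) was preincubated 10 min at RT with compound (up to 57.5 uM final), then substrate plus GAPDH/TPI/NAD/arsenate coupling system with diaphorase/resazurin was added; resorufin fluorescence (525/598 nm) was read after 20 min.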
Sm TGR inh = blocks Schistosoma mansoni thioredoxin glutathione reductase | Q962Y6 | purified TGR, DTNB reduction, TNB absorbance 405 nm | Potency, µM (highest dose often 114 µM), without a hit: at the top dose activity change, negative = inhibition, actives largely listed as inhibitors | 360,000 compounds, 3% hits | AID 485364; further: potency means the concentration at half of the fitted maximal effect; on the % scale 0 is the no-effect control and ±100 the full control effect; nearly all actives have a fitted effect of over 60% in size
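First, TGR (20 nM dispensed) and NADPH were mixed with compound. Second, a 15 min room-temperature incubation followed. Third, further NADPH and then DTNB were added to start the reaction. Finally, TNB absorbance was monitored kinetically.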
Giardia growth = Giardia lamblia growth inhibition | shares compounds with Giardia FBPA inh-1 | Giardia lamblia trophozoite growth inhibition | Potency, µM (series often up to 57.5 µM), for inactives: at the top dose activity change, negative = inhibition, usual class: inhibitors | 1,500 compounds, 5% hits;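 further: potency means the concentration at half of the fitted maximal effect; trophozoites exposed to compound for 48 h at 37 °C; on the % scale 0 is the no-effect control and ±100 the full control effect; nearly all actives have a fitted effect of over 70% in size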
Mammalian tox = counter-screen for Giardia aldolase inhibitors: mammalian cell toxicity. mammalian cell viability counter-screen, qHTS. Potency, µM (highest dose often 57.5 µM), without a hit: at the top dose viability change, negative = toxicity, hits mostly inhibitors. AID 2786. 1,500 compounds, 4% hits. shares compounds with Giardia FBPA inh-1;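 further: Chinese hamster ovary cells used as mammalian cytotoxicity surrogate; viability measured as cellular ATP by luminescence; potency means the concentration at half of the fitted maximal effect; compound exposure lasted 48 h before reading; on the % scale 0 is the no-effect control and ±100 the full control effect; nearly all actives have a fitted effect of over 60% in size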
Giardia FBPA inh-2 = confirmation of Giardia fructose-bisphosphate aldolase inhibitors | shares compounds with Giardia FBPA inh-1 | purified Giardia aldolase enzyme activity, qHTS | Potency, µM (top dose mostly 57.5 µM), without a hit: at the top dose activity change, negative = inhibition, actives largely listed as inhibitors | 1,500 compounds, 5% hits; further: potency means the concentration at half of the fitted maximal effect; on the % scale 0 is the no-effect control and ±100 the full control effect; nearly all actives have a fitted effect of over 45% in size
Rabbit aldolase = selectivity test for Giardia aldolase inhibitors: rabbit aldolase. AID 2794. Potency, µM (top dose mostly 57.5 µM), without a hit: top-dose activity, negative = inhibition, actives largely listed as inhibitors. shares compounds with Giardia FBPA inh-1. Rabbit muscle FBPA enzyme inhibition, selectivity counter-screen. 1,500 compounds, 4% hits; further: potency means the concentration at half of the fitted maximal effect; on the % scale 0 is the no-effect control and ±100 the full control effect; nearly all actives have a fitted effect of over 60% in size
GAPDH counter = counter-screen for Giardia aldolase inhibitors: GAPDH coupling enzyme; shares compounds with Giardia FBPA inh-1; GAPDH coupling enzyme counterscreen, biochemical, qHTS; Potency, µM (series often up to 57.5 µM), without a hit: at the highest dose activity change, negative = inhibition, actives largely listed as inhibitors; 1,500 compounds, 6% hits; AID 2795; further: potency means the concentration at half of the fitted maximal effect; on the % scale 0 is the no-effect control and ±100 the full control effect; nearly all actives have a fitted effect of over 55% in size
An asterisk follows results filed as active; ? = inconclusive; nt = not tested or not shown; ! = not confirmed by another sample; [ ] = remark or other dose. Unless noted, the call rests on the fitted dose curve; in most records, active means well fitted curve in the direction sought with a large enough effect; inconclusive means small, poorly fitted or top-dose-only effect, or another doubt; inactive means no such curve, though single readings can be large; an effect the other way counts as inactive or inconclusive.

SMILES | TbPYK inhibitor | CHX counter | Shiga toxin inh | LmPK inh | Giardia FBPA inh-1 | Sm TGR inh | Giardia growth | Mammalian tox | Giardia FBPA inh-2 | Rabbit aldolase | GAPDH counter
N#CC1(NC(=O)CSc2nnc(C3CC3)n2C2CC2)CCCCC1 | 0% | nt | nt | nt | nt | -6% | nt | nt | nt | nt | nt
Clc1ccccc1Cn1cccc1C1=NC(Cc2ccccc2)CO1 (stereo not drawn) | 0% | nt | nt | nt | nt | 6% | nt | nt | nt | nt | nt
CSc1nncn1/N=C/c1ccc([N+](=O)[O-])cc1 | -2% | -3 | 33 | 12% | 0% | -5% | nt | nt | nt | nt | nt
COc1ccccc1C(=O)NNC(=O)c1ccncc1 | -5% | 2 | 33 | 0% | -3% | -12% | nt | nt | nt | nt | nt
COc1ccc(-c2noc(N3CCC(C(=O)N4CCN(c5cccc(OC)c5)CC4)CC3)n2)cc1 | -5% | nt | nt | nt | nt | -2% | nt | nt | nt | nt | nt
Cc1nccn1CCOc1ccc(Cl)cc1 | -4% | -1 | nt | -7% | 25µM* | 4% | -16%[10.4 µM] | 11% | 0% | 2% | 8%
COc1cccc(NC(=S)NC(=O)c2cccnc2)c1 | -7% | 18* | 39* | -7% | 3.5µM* | 11µM* | -58%[38.3 µM] | -10% | 0% | -4% | 2%
CC(C)(C)OC(=O)NCCc1nnc(SCc2ccccc2Cl)o1 | -3% | -2 | 8 | 6% | -2% | -27% | nt | nt | nt | nt | nt
Cc1c(N=Nc2c(O)n(-c3ccc(Br)cc3)c(=O)[nH]c2=O)c(=O)n(-c2ccccc2)n1C | -3% | -2 | -15 | 0% | 16µM* | 10µM* | ? | 10% | 9% | 0% | -6%
Cc1ccccc1C(=O)Nc1cccc(C(=O)OCc2cc(=O)n3c(C)csc3n2)c1 | -8% | nt | nt | nt | nt | -9% | nt | nt | nt | nt | nt
O=C(NNC(=O)C12CC3CC(CC(C3)C1)C2)c1ccccn1 | -2% | -3 | 15 | -1% | 18µM* | -2% | ? | 32µM* | 6% | 0% | -14%
CN(C(=O)COC(=O)c1cncc(Br)c1)C1CCCCC1 | 3% | nt | nt | nt | nt | nt | nt | nt | nt | nt | nt
COC(=O)c1ccc(NC(=O)n2ncc3c(C)cccc32)cc1 | 5% | nt | nt | nt | nt | 4% | nt | nt | nt | nt | nt
COc1ccc(NC(=O)CNC(c2ccccc2)c2ccccc2)cc1 | 2% | 1 | -9 | -3% | 20µM* | 0% | -11% | 3% | -2% | 1% | -1%
CCC(=O)NNC(=S)NC(=O)c1ccc(C)cc1 | -5% | 31* | 51* | 5% | 18µM* | 0% | ? | -5% | 23% | -1% | 13%
CN1CCN(C(=S)NC(=O)c2ccc(Br)cc2)CC1 | -22% | 13* | 36* | ? | 18µM* | -22% | -6% | -3% | 9% | -1% | 9%
O=[N+]([O-])c1ccccc1CN1CCN(Cc2c[nH]c3ccccc23)CC1 | 20% | 1 | -3 | 10% | 20µM* | -11% | 5%[10.4 µM] | -23% | 1% | 3% | 5%
COc1ccc(CCN(Cc2ccccn2)C(=S)Nc2cccc(SC)c2)cc1OC | 2% | 5 | -3 | 1% | 10µM* | 25% | -6%[38.3 µM] | -26% | -11% | -8% | -3%
CCC1CCc2nc3sc(C(=O)Nc4ccc(C)cc4C)c(N)c3cc2C1 (stereo not drawn) | -1% | nt | nt | nt | nt | -2% | nt | nt | nt | nt | nt
O=C(Nc1nnc(C2=COCCO2)o1)c1ccc(Cc2ccccc2)cc1 | 7% | -2 | -11 | 0% | 18µM* | 2% | ? | -3% | 2% | 8% | -3%
CCC(=O)[C@]12O[C@@]3(C4C(=O)OCCC41)N(CC)C(C)=C(C(=O)OC)C(c1ccccc1)N3C2=O (stereo partly drawn) | nt | nt | nt | nt | -5%[12.9 µM] | nt | nt | nt | nt | nt | nt
CCn1c(=O)cc(OCC(=O)N(C)c2cc(Cl)ccc2C)c2ccccc21 | -3% | nt | nt | nt | nt | -8% | nt | nt | nt | nt | nt
CCCC[C@H](NC(=O)[C@H](CC(C)C)NC(=O)CNC(=O)[C@@H](NC(=O)[C@H](Cc1ccccc1)NC(=O)[C@H](CO)NC(=O)[C@@H](N)CC(=O)O)C(C)C)C(N)=O | nt | -7 | -11 | nt | -1% | nt | nt | nt | nt | nt | nt
Cc1cnc(CNc2ncnc3ccc(-c4ccccc4C(F)(F)F)cc23)cn1 | nt | nt | nt | nt | 1% | nt | nt | nt | nt | nt | nt
COc1cc(/C=C/C(=O)c2c(O)cc(C)oc2=O)cc(OC)c1O | -14% | 1 | -4 | 8% | 16µM* | 100µM* | -3%[10.4 µM] | -12% | ? | ? | ?
SMILES | TbPYK inhibitor | CHX counter | Shiga toxin inh | LmPK inh | Giardia FBPA inh-1 | Sm TGR inh | Giardia growth | Mammalian tox | Giardia FBPA inh-2 | Rabbit aldolase | GAPDH counter
CCOC(=O)c1ccc2c(c1)N(Cc1cccc(C(F)(F)F)c1)C(=O)c1ccccc1S2(=O)=O | 2% | nt | nt | nt | nt | 8% | nt | nt | nt | nt | nt
c1ccc(CCN(Cc2ccccc2)C2CCN(C3CCCC3)CC2)cc1 | -29% | -2 | -5 | ? | 20µM* | -29% | 45µM* | -8% | 6% | 1% | 3%
O=C(COC(=O)c1ccccc1F)NC1CC1 | -3% | nt | nt | nt | nt | -10% | nt | nt | nt | nt | nt
NC(=S)N/N=C/c1ncc(C(F)(F)F)cc1Cl | 0% | 0 | 11 | 3% | 6.3µM* | 14% | 3%[10.4 µM] | ? | -18% | 4% | ?
N#Cc1ccccc1NC(=S)NC(=O)c1cccnc1 | 8% | 9 | -8 | 1% | 14µM* | ? | 28% | 4% | 6% | -2% | 15%
COc1cc(Cl)c(C)cc1NC(=O)CSc1cc(=O)n(C)c2cc(Cl)ccc12 | 1% | nt | nt | nt | nt | -2% | nt | nt | nt | nt | nt
COc1ccc(-c2nc3scc(CCNS(=O)(=O)c4cccs4)n3n2)cc1 | 0% | nt | nt | nt | nt | 5% | nt | nt | nt | nt | nt
CC(=O)Nc1ccc(S(=O)(=O)NNC(=S)NCC2CCCO2)cc1 (stereo not drawn) | -4% | -3 | 11 | 0% | 13µM* | ? | 133% | 2% | 11% | 9% | 11%
Cc1ccc(S(=O)(=O)N[C@@H](CCc2ccccc2)CC(=O)C(C)(C)C)cc1 | nt | nt | nt | nt | -3%[12.9 µM] | nt | nt | nt | nt | nt | nt
CCC(=O)Nc1sc2c(c1C(=O)OC)CCN(Cc1ccccc1)C2 | 4% | -1 | -3 | 1% | 13µM* | -23% | -4% | -21% | -6% | 1% | -22%

Source: PubChem (National Center for Advancing Translational Sciences (NCATS))
